Experimental data taken from PubChem BioAssay (EPA / NIEHS).
Several values for one entry are separate records, joined by “and”; a condition that tells them apart may be missing. Identical values can stand only once. Records with an inconclusive call do not appear. More than one record can exist for a structure, and the calls need not agree. Activity calls are given as the source filed them. The calls were made as follows, unless noted: active = hit-call score of the fitted dose curve at least 0.9, where 1 is the maximum; inconclusive = response in the unintended direction; inactive = score below 0.9.

Assays:
[1] = Tanguay_ZF_120hpf_TR_legacy: (Legacy) Oregon State University Tanguay Lab 120 Hour Post-fertilization zebrafish Assay for Touch Response (AID 2283667)
Summary of the method: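 Tropical 5D wild-type zebrafish embryos were exposed statically in sealed, foil-covered plates at 28C until 120 hpf, with 0.64% (vol/vol) final DMSO. Touch response was scored as present or absent; embryos that died were not scored.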

[2] = CCTE_Padilla_ZF_144hpf_TERATOSCORE: (Legacy) CCTE's 144 Hour Post-fertilization zebrafish Assay Teratoscore, Padilla Lab (AID 2283679; active = hit-call score of the fitted dose curve at least 0.9, where 1 is the maximum; inactive = score below 0.9;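 as to AC50: zebrafish embryos with chorions exposed by immersion from 6-8 hpf to 5 dpf with daily renewal; teratogenicity score from eye scoring of death hatching and malformations at 144 hpf; higher score means more developmental defects relative to DMSO baseline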)
Summary of the method: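 Larvae scored by eye at 144 hpf for death, hatching and malformations after a day in clean Hanks'. Before that, daily-renewed exposure at 80 uM (0.4% DMSO, 26C) from roughly 6-8 hpf through 5 dpf, 4 embryos per chemical.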

[3] = STM_H9_OrnCyssISnorm_ratio: Stemina devTOX quickPredict H9 human embryonic stem cell (hESC)-based Assay for Ornithine (ORN):Cystine (CYSS) Ratio (AID 2283714)
Summary of the method: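 Undifferentiated H9 hESCs were exposed to compound for 72h with media and chemical replaced every 24h. Final 24-h conditioned media were deproteinized and analysed by UPLC-HRMS. ORN and CYSS peak areas were normalized to C13 internal standards and the ratio taken versus 0.1% DMSO.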

[4] = Tanguay_ZF_120hpf_ActivityScore_legacy: (Legacy) Oregon State University Tanguay Lab 120 Hour Post-fertilization zebrafish Assay Score for Activity (AID 2283742);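 as to AC50: static exposure from 6 hpf until 120 hpf at 28 °C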
Summary of the method: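 Tropical 5D wild-type zebrafish embryos, dechorionated with pronase at 4 hpf, were exposed singly from 6 hpf to 120 hpf statically at 28C in 0.64% DMSO. Malformations and mortality were scored as binary by brightfield, with the activity score combining 18 morphology components.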

[5] = ACEA_AR_antagonist_AUC_viability: ACEA Biosciences xCELLigence Real-Time Cell Analysis on Androgen Receptor Antagonism for Viability (AID 2283776);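 also: hits lower the growth signal relative to DMSO meaning cytotoxicity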
Summary of the method: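 22Rv1 human prostate cancer cells were seeded on electrode plates, monitored overnight, then exposed to eight 1:4 dilutions from 100 uM final. Impedance-based growth kinetics at 80 h gave an AUC viability endpoint normalized to DMSO.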

[6] = STM_H9_OrnithineISnorm_perc: Stemina devTOX quickPredict H9 human embryonic stem cell (hESC)-based Assay for Ornithine (ORN) Metabolite Biomarker, Normalized (AID 2283712; active = hit-call score of the fitted dose curve at least 0.9, where 1 is the maximum; inactive = score below 0.9;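 also: ornithine released into spent medium during last day measured by mass spectrometry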)
Summary of the method: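 H9 human embryonic stem cells kept pluripotent receive test chemical over 72 h, refreshed daily by media exchange. Media from the closing 24 h is deproteinized and analysed by UPLC-HRMS on an amide column; ornithine signal is scaled to labelled standard and vehicle.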

[7] = STM_H9_CystineISnorm_perc: Stemina devTOX quickPredict H9 human embryonic stem cell (hESC)-based Assay for Cystine (CYSS) Metabolite Biomarker, Normalized (AID 2283713; active = hit-call score of the fitted dose curve at least 0.9, where 1 is the maximum; inactive = score below 0.9)
Summary of the method: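 H9 hESC, pluripotent; compound 72h, re-dosed q24h with medium change. Last-24h medium → 40% acetonitrile deproteinization → UPLC-HRMS. CYSS area / C13-CYSS standard, then % of 0.1% DMSO median.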

[8] = ArunA_CellTiter_hNC: Viability Assessment in the ArunA Biomedical's Oris Neural Crest (hNC) Cell Migration Assay (AID 2283752)
Summary of the method: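 Cell titer was measured with the CellTiter Aqueous One reagent after 72 h of chemical dosing. Cells were H9-derived embryonic neural crest stem cells seeded on Matrigel, 60,000 per well, and given 16 h at 37C beforehand.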

[9] = ArunA_CellTiter_hNP: Viability Assessment in the ArunA Biomedical's Oris Neural Crest (hNC) Cell Migration Assay (AID 2283753)
Summary of the method: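 H9-derived hNP1 neuroprogenitors, 60,000/well on Matrigel, cultured 16 h, then 72 h chemical exposure in test medium. Cell titer via CellTiter Aqueous One; positive-direction fit vs DMSO.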

[10] = ArunA_Migration_hNP: ArunA Biomedical's Oris Neuroprogenitor (hNP) Cell Migration Assay (AID 2283754)
Summary of the method: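 Human H9-derived hNP1 neuroprogenitors on Matrigel with LIF/bFGF, plated around seeding stoppers for 16 h at 37C; stoppers removed at start of 72 h chemical exposure. Calcein-AM staining, fluorescence 494/517 nm in detection zone; loss-of-signal vs DMSO; cytochalasin D control.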

[11] = ArunA_Migration_hNC: ArunA Biomedical's Oris Neural Crest (hNC) Cell Migration Assay (AID 2283755)
Summary of the method: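 Human H9-derived neural crest stem cells, 60,000/well on Matrigel, 16 h at 37C, then 72 h chemical exposure after seeding-stopper removal. Migration into detection zone read as calcein-AM fluorescence (ex494/em517), relative to DMSO.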

[12] = ArunA_NOG_NucleusCount: ArunA Biomedical's Neurite Outgrowth (NOG) Assay for Nucleus Count (AID 2283756)
Summary of the method: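 Human H9-derived differentiated neurons were exposed for 48 h right after seeding. Hoechst-stained nuclei gated by size and intensity were counted by automated high-content imaging as viable neurons. Loss of signal vs DMSO.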

[13] = ACEA_AR_agonist_AUC_viability: ACEA Biosciences xCELLigence Real-Time Cell Analysis on Androgen Receptor Agonism for Viability (AID 2283775);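 as to AC50: viability read 80 hours after compound addition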
Summary of the method: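 Real-time impedance tracking of 22Rv1 growth, readings every 5 min for 5 h then hourly; area-under-curve viability endpoint at 80 hours, relative to DMSO. Compounds at eight concentrations, 1:4 steps, top 100 uM, n = 2.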

[14] = read-out: Cytochrome P450 (CYP24A1_1), CYP24A1 (gene 1591); test: LTEA_HepaRG_CYP24A1_1: Life Technologies and Expression Analysis (LTEA) Assay for Cytochrome P450 (CYP24A1_1) using HepaRG (AID 2283671; active = hit-call score of the fitted dose curve at least 0.9, where 1 is the maximum; inactive = score below 0.9); details: mRNA level, 48 h; actives raise or lower the signal
Summary of the method: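 HepaRG, 48 h exposure, 8-pt half-log series from 100 uM in 0.5% DMSO, duplicates. Readout: TaqMan qRT-PCR of CYP24A1 mRNA, housekeeping-normalized (ACTB/GAPDH/POLR2A). Bidirectional curve fit vs DMSO baseline.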

[15] = CEETOX_H295R_MTT_cell_viability: Viability Assessment in the CeeTox HT-H295R MTT Assay (AID 2283718; active = hit-call score of the fitted dose curve at least 0.9, where 1 is the maximum; inactive = score below 0.9)
Summary of the method: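 H295R cells prestimulated 48 h with 10 uM forskolin, then exposed 48 h to test chemical (0.1% DMSO final). Viability by MTT (0.5 mg/ml, 4 h, 37 C), absorbance 570/650 nm; percent change versus DMSO, bidirectional fit.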

[16] = ArunA_NOG_NeuriteLength: ArunA Biomedical's Neurite Outgrowth (NOG) Assay for Neurite Length (AID 2283757)
Summary of the method: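 Differentiated human H9-derived neurons were exposed for 48 h from seeding, then stained with Hoechst and βIII-tubulin. Automated high-content imaging gave total neurite length per valid neuron, counting processes >10 um. Loss of signal was scored versus DMSO.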

[17] = ArunA_NOG_NeuritesPerNeuron: ArunA Biomedical's Neurite Outgrowth (NOG) Assay for Neurites Per Neuron (AID 2283758)
Summary of the method: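 Differentiated human H9-derived neurons exposed to chemicals for 48 h from seeding, then stained with Hoechst and βIII-tubulin/DyLight 488. Automated imaging counted neurites (processes >10 um) per valid neuron; loss of signal versus DMSO scored.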

[18] = ArunA_NOG_BranchPointsPerNeurite: ArunA Biomedical's Neurite Outgrowth (NOG) Assay for Branch Points Per Neurite (AID 2283759)
Summary of the method: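 Automated image analysis traced neurites (processes >10 um) from valid cell bodies after Hoechst and βIII-tubulin staining. hNN cells from H9 embryonic stem cells, 48 h exposure. Fitted bidirectionally against DMSO.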

Measured: AC50

O=C(c1ccccc1)c1ccccc1
active: [2] 15.1 µM
inactive: [1] | [3] | [4] | [5]

OCC(CO)(CBr)CBr
inactive: [1] | [6] | [7] | [3] | [4] | [8] | [9] | [10] | [11] | [12] | [13] | [5]

CC(=O)Nc1ccc(O)cc1
inactive: [1] | [4] | [13] | [5]

CCCCC=O
inactive: [1] | [14] | [4] | [13] | [5]
active: [2] 105 µM

CN(Cc1cnc2nc(N)nc(N)c2n1)c1ccc(C(=O)N[C@@H](CCC(=O)O)C(=O)O)cc1
active: [6] 0.0773 µM | [7] 0.0873 µM | [3] 0.0863 µM | [13] 0.787 µM | [5] 0.551 µM
inactive: [1] | [4]

Clc1ccc(Nc2nnc(Cc3ccncc3)c3ccccc23)cc1
inactive: [15]

CS(=O)(=O)c1ccc([C@@H](CC2CCCC2)C(=O)Nc2cnccn2)cc1Cl
inactive: [1] | [4]
active: [2] 58.6 µM

N=C(N)c1ccc(OCCCCCOc2ccc(C(=N)N)cc2)cc1
active: [2] 41.4 µM | [5] 17.3 µM
inactive: [1] | [4]

CCCCc1oc2ccccc2c1C(=O)c1cc(I)c(OCCN(CC)CC)c(I)c1
inactive: [1] | [4]
active: [2] 7.89 µM | [3] 5 µM | [13] 9.56 µM | [5] 9.15 µM

c1cc[nH]c1
inactive: [15]

CC(C)(c1ccc(Oc2ccc(N)cc2)cc1)c1ccc(Oc2ccc(N)cc2)cc1
inactive: [15]

Cn1sccc1=O
active: [3] 10.8 µM

CCC(C)c1ccccc1O (configuration not stated)
inactive: [1] | [4] | [13] | [5]

CCCCCCCCCCCCOS(=O)(=O)O
active: [4] 11 µM
inactive: [1] | [2]

O=C(CCCN1CCC(O)(c2ccc(Cl)cc2)CC1)c1ccc(F)cc1
inactive: [1] | [6] | [7] | [3] | [15] | [8] | [11]
active: [2] 0.664 µM | [4] 4.09 µM | [9] 12.4 µM | [10] 50 µM and 61.7 nM | [11] 5.34 µM | [12] 78.9 µM | [16] 78.1 µM | [17] 77.9 µM | [18] 73.3 µM | [13] 63.8 µM | [5] 53.7 µM

Oc1c(Cl)cc(Cl)cc1Sc1cc(Cl)cc(Cl)c1O
inactive: [3]

CN(C)CCOC(c1ccccc1)c1ccccc1
inactive: [13] | [5]
active: [1] 32.7 µM | [3] 1.55 µM | [4] 202 µM
